Only some compounds are listed: those with a hit (about 1.5% of all), similar ones and a draw of the others.
Bcl-xL primary: inhibitors of human Bcl-xL; Q07817; GST-Bcl-xL / FITC-Bim BH3 peptide fluorescence polarization; inhibition, % at 10.9 µM; hit rate 0.7% among 320,000;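 active = inhibition above the mean of all tested compounds plus 3 SD, cutoff set per campaign, cut at about 30% in these data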;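 also: 0% = DMSO wells and 100% = unlabeled Bim-BH3 peptide competitor; inhibitors lower millipolarization by displacing the labeled peptide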
EBV gp42 inh: EBV gp42 inhibition | Q1HVG2 | Fluorescence polarization binding assay, mP read-out | inhibition, % (tested at 21.74 µM) | hit rate 0.42% among 220,000 | AID 1085; in the data active = inhibition above about 50%
MCL1 BIM primary: MCL1-BIM-BH3 interaction inhibition (human) | GST-MCL1 / FITC-Bim-BH3 fluorescence polarization | inhibition, % at 10.9 µM | hit rate 0.68% among 320,000;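 active = inhibition above the mean inhibition of all tested compounds plus 3 SD, set per campaign, cut at about 40% in these data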;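 also: 0% = DMSO wells and 100% = unlabeled Bim-BH3 peptide control; higher means more loss of mP so more displacement of Bim peptide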
E coli Lon inh: inhibitors of E. coli Lon protease. inhibition, % at 7.94 µM. hit rate 0.42% among 360,000. P0A9M0. purified E. coli Lon protease, fluorescence polarization. AID 602123; in the data active = inhibition above about 13%, passing the limit was not always enough;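 also: 0% = enzyme with probe and DMSO and 100% = no enzyme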
GLD-1 TGE inh: GLD-1-TGE RNA interaction inhibition (C. elegans) | purified GLD-1 + fluorescein TGE RNA, fluorescence polarization | inhibition, % at 5.96 µM | Q17339 | hit rate 0.44% among 320,000;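 active = percent inhibition above a per-plate cutoff, the plate mean of test compounds plus 3 SD, cut at about 30% in these data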;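 also: 0% = DMSO wells with GLD-1 and probe and 100% = wells lacking GLD-1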
Target sequence (Q17339 whole entry, looked up): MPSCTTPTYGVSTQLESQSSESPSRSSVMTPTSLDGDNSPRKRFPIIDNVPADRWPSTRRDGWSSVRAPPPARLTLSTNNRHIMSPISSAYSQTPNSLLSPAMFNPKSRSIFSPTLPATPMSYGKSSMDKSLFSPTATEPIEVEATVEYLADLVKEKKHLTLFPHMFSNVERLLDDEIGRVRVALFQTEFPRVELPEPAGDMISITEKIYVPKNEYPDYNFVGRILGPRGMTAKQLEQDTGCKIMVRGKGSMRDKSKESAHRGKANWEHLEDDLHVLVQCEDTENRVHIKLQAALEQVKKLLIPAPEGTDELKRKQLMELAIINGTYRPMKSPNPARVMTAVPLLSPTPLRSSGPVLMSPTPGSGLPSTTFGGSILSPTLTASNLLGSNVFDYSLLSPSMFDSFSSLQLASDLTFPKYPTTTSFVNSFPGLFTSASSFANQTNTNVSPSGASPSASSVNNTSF
MEX-5 binding: C. elegans MEX-5 TCR-2 RNA binding activity. AID 1832. MEX-5/FITC-TCR2 RNA binding, fluorescence polarization; stronger effect = lower value. Q9XUB2. hit rate 0.38% among 300,000. activity score (negative = inhibition of binding), % at 10 µM;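 active = inhibition past about -25% in most replicates, and total fluorescence under double the plate's negative control median, limit read from the data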;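 also: 0% = DMSO and -100% = 5 µM competing unlabeled TCR2 RNA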
GLD1 RNA confirm: GLD-1 TGE RNA interaction inhibition, confirmation. shares compounds with GLD-1 TGE inh. inhibition, % at 5.96 µM. AID 2459. hit rate 10% among 550. GLD-1/FL-TGE RNA fluorescence polarization, biochemical;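 active = average inhibition across triplicates above the hit cutoff set in the primary screen, cut at about 32% in these data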;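 also: 0% = GLD-1 with RNA probe and DMSO and 100% = wells lacking GLD-1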
* = called active by the depositor; / = no result shown.

SMILES	Bcl-xL primary	EBV gp42 inh	MCL1 BIM primary	E coli Lon inh	GLD-1 TGE inh	MEX-5 binding	GLD1 RNA confirm
N#Cc1c(NCCO)nc(NCc2ccccc2)c2c1CCN(Cc1ccccc1)C2	45.7*	1.8	50.5*	/	36.1*	-0.2	5.7
CN(C)c1ccc(/C=N/NC(=O)c2ccccn2)cc1	-0.7	-22.7	4.3	-2.5	8.4	15.4	/
COc1ccc(CCC(=O)OCC(=O)Nc2c(C)nn(-c3ccccc3)c2C)cc1	-0.7	/	-0.1	-3.1	7.4	-2.1	/
CCOC(=O)c1c(C)nc2sc3c(=O)n(-c4ccc(C(C)=O)cc4)cnc3c2c1-c1ccc(OC)cc1	30.6*	-11.7	27.7	-3.4	42.8*	2.2	0.3
COc1ccccc1NC(=O)c1ccc(-c2nn(C)c(=O)c3ccccc23)cc1	5.5	-28.9	-2.1	-5.5	-0.4	-1.1	/
Clc1ccc(CN2CC[C@H]3C=CCc4cccc(c43)C2)cc1	3.8	/	0.4	-3.3	0.8	/	/
CC(C)N1C(=O)C2ON(c3ccccc3)C(c3cccs3)C2C1=O (stereo not given)	7.0	5.1	10.3	1.6	37.6*	0.8	-5.3
CC(=O)Nc1cccc2c1C(=O)N(c1ccccc1C)C2=O	7.0	-6.5	-2.5	5.5	-0.1	-0.7	/
COc1ccccc1C(=O)NCCC(=O)Nc1ccncc1	4.2	/	4.5	1.2	-9.4	-1.8	/
O=C(NCc1ccc(OC(F)(F)F)cc1)c1cccc2c1C(=O)c1ccc(N3CCCC3)cc1S2(=O)=O	/	/	/	-15.1	6.3	/	/
COc1ccc(Nc2nnc(-c3ccc(C(N)=O)cc3)c3ccccc23)cc1	9.2	/	8.8	8.6	-4.2	0.1	/
Cc1cc2cc(CNC(=O)c3ccc(Br)o3)ccc2n1C	29.5	15.4	36.2	4.1	38.3*	0.7	9.5
CC(=O)c1ccc(NC(=O)CCn2c(=S)oc3ccccc32)cc1	3.2	/	-3.7	3.1	43.2*	2.0	10.5
Cc1cc2cc(CNC(=O)C3CCCC3)ccc2n1C	29.4	-10.2	27.1	6.1	37.3*	0.8	6.4
N#C/C(=C/c1ccc(-c2cc(C(=O)O)cc(C(=O)O)c2)o1)c1nc2ccccc2s1	-17.8	-115.3	-32.7	/	-49.9	16.0	/
Cc1ccc(S(=O)(=O)Nc2ccc3c(c2)CC(=O)N([C@H](C)CO)C[C@@H](C)[C@H](CN(C)S(=O)(=O)c2ccccc2)O3)cc1	/	/	/	-12.4	11.9	/	/
Cc1ccc(-c2nc(-c3ccncc3)no2)cc1C	3.6	/	5.3	2.4	37.2*	1.9	-1.8
COc1ccc(C(=O)NCCS(=O)(=O)NCc2cccs2)cc1	-0.9	/	2.1	-3.4	1.2	-0.6	/
COCCn1c(=NC(=O)c2ccc(S(=O)(=O)N3CCCc4ccccc43)cc2)sc2cc(S(C)(=O)=O)ccc21	4.4	-6.5	1.8	-4.2	31.8*	2.2	-7.7
CC1C2(C)OCC(C#N)(C(=N)O2)C1(C#N)C#N (stereo not given)	32.1*	7.5	37.0	/	35.5*	-11.9	6.7
COc1ccc2[nH]cc(CCNC(=O)c3ccccc3Cl)c2c1	46.9*	/	51.6*	-1.6	32.8*	-2.2	5.1
CC1CC(C)CN(C(=S)Nc2ccc(SC(F)F)cc2)C1 (stereo not given)	2.6	-0.1	0.1	10.5	42.7*	0.0	4.2
CC(C)Oc1cc(F)ccc1-c1cc(C(=O)Nc2cccc(C(F)(F)F)c2)[nH]n1	/	/	/	-3.8	/	/	/
O=C(COC(=O)/C=C/c1cccc(Cl)c1)Nc1ccccc1-c1ccccc1	-1.2	-11.6	4.9	/	47.4*	1.5	-2.1
O=C(NCCCN1CCCC1=O)c1ccc(S(=O)(=O)Nc2ccccc2F)cc1	0.7	/	-1.2	-0.7	3.7	-1.2	/
CCN(Cc1ccccc1)C(=O)CCS(=O)(=O)c1ccc2c(c1)n(C)c(=O)c(=O)n2C	5.0	/	5.5	6.1	45.8*	2.5	0.8
O=c1cc(CN2CCc3ccccc32)nc2sccn12	17.5	-0.4	11.4	-0.8	10.7	-3.0	/
COc1ccc2c(c1)CC/C(=C\c1ccc(C)o1)C2=O	43.3*	-4.1	48.2*	-27.6	39.3*	-2.2	-11.6
Fc1ccc(-c2ccnc3nc(N4CCN(c5ccccc5)CC4)nn23)cc1	7.0	-3.5	9.6	-0.8	10.7	-0.4	/

Screens deposited in PubChem by several laboratories.
